# AMA1-RON2 inh: disrupts binding of P. falciparum AMA1 to RON2 | AlphaScreen AMA1-biotinylated RON2 peptide binding | Potency, µM (doses to about 58.2 µM), inactives show at the top dose activity change, negative = inhibition, hits mostly inhibitors | AID 720542 | hit rate 0.2% among 360,000;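 also: potency is read from the fitted curve at half-maximal effect; 0% = vehicle wells and -100% = peptide control; nearly all actives have a fitted effect of over 45% in size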
#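 AMA1 (3D7) with his tag at 25 nM final met compounds first, then biotinylated RON2 peptide at 25 nM; detection used donor plus acceptor beads, 10 µg/mL apiece, read by AlphaScreen after 30 min at room temperature.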
# Cycloheximide cs: counter-screen for Shiga toxin inhibitors: cycloheximide protein synthesis inhibition. cell reporter, cycloheximide protein synthesis inhibition counterscreen. max response, %. hit rate 12% among 300,000. AID 2314; in the data active = max response mostly above about 13%, no sharp cut-off; inactive = mostly below about 14%; also: read at 38.3 µM for the half of the compounds with a filed dose; 0% is about no effect
# Pf growth 48h: P. falciparum growth inhibition at 48 hours (one generation); P. falciparum luciferase growth in erythrocytes, 48 h; Potency, µM (highest dose often 28.7 µM), for inactives: at the highest dose activity change, negative = inhibition, most hits filed as inhibitors; hit rate 5.9% among 310,000; also: potency is read from the fitted curve at half-maximal effect; % is scaled to controls: 0 for no effect and ±100 for the full control effect
#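 Luciferase-expressing parasites in RBCs, 2% Hct / 0.1% parasitemia final; RPMI 1640 + 0.5% Albumax; 37 C, 5% CO2, one generation; luminescence read-out, lower signal = inhibition.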
# Pf growth 96h: P. falciparum growth inhibition at 96 hour, primary screen for plastid delayed-death inhibitors | P. falciparum luciferase reporter growth, 96 h | AID 504834 | hit rate 6.9% among 320,000 | Potency, µM (highest dose often 28.7 µM), inactives show top-dose activity change, negative = inhibition, usual class: inhibitors; also: potency is read from the fitted curve at half-maximal effect; % is scaled to controls: 0 for no effect and ±100 for the full control effect
#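 Luminescence readout: decreased luciferase signal marks inhibited growth of reporter-expressing P. falciparum in infected red cells (2% hematocrit, 0.05% parasitemia final), exposed to compound two generations (96 h, 37 C, 5% CO2).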
# SARS PLpro yeast: blocks SARS-CoV papain-like protease in a yeast assay | S. cerevisiae expressing SARS-CoV PLpro, growth rescue | Potency, µM (doses to about 32.9 µM), for inactives: at the highest dose activity, positive = growth rescue, usual class: activators | hit rate 0.19% among 330,000 | AID 485353; calls by dose curve; also: potency is read from the fitted curve at half-maximal effect; 0% is about no effect; nearly all actives have a fitted effect of over 55% in size
# Shiga inhibitor: inhibitors of Shiga toxin in Vero cells | AID 2315 | Vero cells, Shiga toxin protein synthesis inhibition reporter | hit rate 9.2% among 290,000 | inhibition, % at 38.7 µM; in the data active = inhibition mostly above about 28%, no sharp cut-off; inactive = mostly below about 43%; also: 0% is about no effect
# Numbers without * were called inactive; i = inactive; ? = inconclusive; nt = no result given; [ ] = remark or other dose. An excerpt weighted towards active compounds, which were near 19% of everything screened. Unless noted, calls follow the shape of the dose curve; as a rule, active = well fitted curve in the direction sought with a large enough effect; inconclusive = small, poorly fitted or top-dose-only effect, or another doubt; inactive = no such curve, though single readings can be large; an effect the other way counts as inactive or inconclusive.
SMILES,AMA1-RON2 inh,Cycloheximide cs,Pf growth 48h,Pf growth 96h,SARS PLpro yeast,Shiga inhibitor
Cn1cccc1CC(=O)NNC(=S)Nc1ccc(Cl)cc1,92%,15,18%,43%,-15%,28
COc1ccc(CCNC(=O)C2CC(=O)N(C3CCCCCCC3)C2)cc1OC (stereo unspecified),1%,-3,?,?,3%,17
O=C(N/N=C/c1ccccn1)c1c[nH]c2ccccc12,88%,49*,37%,?,1%,65*
Cc1cc(C)n2nc(C(=O)Nc3ccc(S(=O)(=O)N4CCCC4)cc3)nc2n1,10%,2,128%,2.3µM*,1%,2
Cc1cc(C)n(C(=O)CNC(=O)c2ccc(C(C)(C)C)cc2)n1,24%,34*,17%,24%,4%,24
Cc1cc(C)n(C(=O)c2cc3c(s2)CCCC3)n1,39%,19,45%,63%,4%,89*
O=C(CCC(=O)c1cccs1)NC(c1ccccc1)c1ccccc1,16%,13,-16%,100%,6%,16
O=C1/C(=C/c2cccc([N+](=O)[O-])c2)CSc2ccc(Cl)cc21,-9%,-3,-1%,9%,0%,-5
CCCCOc1ccc2c(c1)C(=O)c1cc(O)ccc1-2,-24%,29*,76%,48%,-5%,93*
CCN(CC)CCNC(=O)c1ccc(NC(=O)c2c(C)nn(-c3ccc(F)cc3)c2Cl)cc1,-10%,-3,?,-10%,0%,-12
COc1ccc(-c2cc(C)no2)cc1S(=O)(=O)N1CCOc2ccccc21,14%,-7,?,5%,18%,-3
O=C(Nc1ccccc1F)c1cccc(C(=O)Nc2ccccc2F)c1,4%,14,121%,?,0%,19
Cc1ccc(C(=O)/C=C/c2ccc(Br)cc2)o1,-11%,-2,?,91%,5%,-7
Cc1cc(C)nc(NC(=O)/C=C/c2ccccc2Cl)n1,6%,45*,76%,36%,-13%,70*
O=C(CNC(=O)OCc1ccccc1)NC(Cc1cnc[nH]1)C(=O)O (stereo unspecified),5%,nt,nt,nt,nt,nt
O=C1NC2(CCCCC2)C(=O)N1CC(=O)N1CCc2ccccc21,1%,nt,nt,nt,-4%,nt
COc1cc(/C=C(/C#N)c2nc3ccccc3[nH]2)ccc1OCC(=O)Nc1ccccc1C,1%,-4,?,1.5µM*,-11%,-20
Cc1ccccc1/C=N/NC(=O)c1cccnc1,25%,9.1*,33%,-27%,3%,23
COC(=O)c1ccc(C(=O)Nc2ccc3nc(-c4ccncc4)[nH]c3c2)cc1,-3%,2,-10%[0.00184 µM],-7%,1%,-2
Cc1ccc(Nc2nc(N)c([N+](=O)[O-])c(NCc3ccco3)n2)cc1C,-15%,67*,-81%,?,-22%,54*
CCN(CC)CCNCc1ccc(-c2ccc(Cl)cc2)o1,-8%,-3,?,12µM*,0%,-35
O=C(NN=C1CCCCCCCCCCC1)c1ccccc1F,11%,78*,2%,3%,-12%,70*
CC(=O)NCc1ccc(C(=O)O)cc1,-7%,-4,29%,38%,-2%,2
COc1ccccc1NC(=O)c1cn(C)c(=O)c2cc(OC)c(OC)cc12,13%,7,22%,8.3µM*,2%,-2
O=[N+]([O-])c1cc(Cl)ccc1-c1nc(-c2ccncc2)no1,-5%,19,?,-25%,-1%,42*
SMILES,AMA1-RON2 inh,Cycloheximide cs,Pf growth 48h,Pf growth 96h,SARS PLpro yeast,Shiga inhibitor
COC(=O)CC(NC(=O)c1cccs1)c1ccc(OC)c(OC)c1 (stereo unspecified),4%,-2,i,-2%,0%,6
COc1cc(/C=N/NC(=O)C2=NNC(=O)C2C)ccc1O (stereo unspecified),14%,27*,42%,-13%,2%,48
O=[N+]([O-])c1ccc(/C=N/Nc2ccnc3cc(Cl)ccc23)o1,?,27,2.3µM*,?,-13%,169*
Cc1ccc(-n2ncc3c2CCCC3NC(=O)c2ccoc2)cc1C (stereo unspecified),4%,-3,?,?,-6%,-3
COc1ccccc1NC(=O)c1ccc(NC(=O)CN2CCN(C(=O)c3ccco3)CC2)cc1,0%,-2,-24%,?,3%,15
Cc1cc(=O)c2ccccc2[nH]1,10%,-5,19%,79%,-4%,-8
CC(=O)Nc1cccc(NC(=O)Nc2cccc(F)c2)c1,-4%,9,33%,16%,-1%,17
COc1cc(/C=C(\C#N)c2nc3ccccc3[nH]2)ccc1OC(=O)c1ccco1,9%,48*,58%,20%,-13%,43*
Cc1ccc(NC(=O)C2CCN(C(=O)c3cccs3)CC2)c(C)c1,-10%,6,4%,-2%,0%,-3
O=[N+]([O-])c1nn(-c2ccccc2)n(O)c1=NCc1ccc2c(c1)OCO2,-5%,30*,-24%,?,1%,54*
CCc1noc(C)c1C(=O)NCCN1C(=O)S/C(=C\c2ccccc2F)C1=O,-9%,nt,nt,nt,nt,nt
Cc1nn(C)c(C)c1/C=N/NC(=O)c1csc2ccccc12,254%,18*,51%,14%,-1%,24
O=[N+]([O-])c1nn(-c2ccc(Cl)cc2)n(O)c1=NCc1ccccc1,-6%,36*,172%,23%,2%,61
CC(C)C(NCC(=O)Nc1ccccc1C(=O)NC1CC1)c1ccccc1 (stereo unspecified),-5%,nt,nt,nt,?,nt
Cc1ccc(C)c(OCC(=O)N2CCc3ccccc3C2)c1,-8%,13*,21%,37%,-2%,26
Cc1ccc(Cc2c(-c3cccc(Br)c3)nc3c(C)cc(Br)cn23)cc1,7%,nt,nt,nt,nt,nt
O=C(Nc1c(-c2ccc(Cl)cc2)[nH][nH]c1=O)c1ccccc1Cl,10%,nt,nt,nt,nt,nt
CN(C)S(=O)(=O)c1cccc(C(=O)Nc2ccc(Cl)cn2)c1,15%,51*,nt,?,9%,50*
COc1ccccc1NC(=S)N(CCc1nc2cc(C)c(C)cc2[nH]1)Cc1cccnc1,2%,-2,10µM*,?,-7%,16

# Screens from PubChem BioAssay.
